Consider 4 sequences from publication PMC11006913.

What all share (experiment): PBM; 200 nM protein, PBS
Holding throughout (settings): dsDNA, one strand shown

In assay [1] the target is HESX1 (Homo sapiens, UniProt Q9UBX0 95-180, R165K).
Assay [2] addresses HOXB4 (Homo sapiens, UniProt P17483 148-234).
Assay [3] concerns the target SHOX (Homo sapiens, UniProt O15266 103-189).
Assay [4] deals with HESX1 (Homo sapiens, UniProt Q9UBX0 95-180).
The target in a further assay is HOXA4 (Homo sapiens, UniProt Q00056 201-287, R217L).
Chain of HOXA4 (Q00056 201-287 R217L): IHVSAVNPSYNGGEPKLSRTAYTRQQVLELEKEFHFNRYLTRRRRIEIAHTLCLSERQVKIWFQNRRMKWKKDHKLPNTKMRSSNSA
Assay [5] has as its target HOXB4 (Homo sapiens, UniProt P17483 148-234, V174I).
The target in assay [6] is ALX1 (Homo sapiens, UniProt Q15699 118-204, L144V).
Chain of ALX1 (Homo sapiens, UniProt Q15699 118-204, L144V) (Q15699 118-204 L144V): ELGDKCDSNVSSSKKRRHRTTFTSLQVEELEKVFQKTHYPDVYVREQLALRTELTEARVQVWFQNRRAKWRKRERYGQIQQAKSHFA
Assay [7] has as its target ALX3 (Homo sapiens, UniProt O95076 139-225, N203Q).
The target in assay [8] is SHOX (Homo sapiens, UniProt O15266 103-189, R173C).
Chain of SHOX (Homo sapiens, UniProt O15266 103-189, R173C) (O15266 103-189 R173C): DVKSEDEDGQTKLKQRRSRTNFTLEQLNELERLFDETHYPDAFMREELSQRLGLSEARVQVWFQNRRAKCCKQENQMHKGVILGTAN
Assay [9] has as its target ALX1 (Homo sapiens, UniProt Q15699 118-204, L144R).
Assay [10] concerns the target ALX3 (Homo sapiens, UniProt O95076 139-225).
The target of assay [11] is PROP1 (Homo sapiens, UniProt O75360 56-141).
Chain of PROP1 (Homo sapiens, UniProt O75360 56-141) (O75360 56-141): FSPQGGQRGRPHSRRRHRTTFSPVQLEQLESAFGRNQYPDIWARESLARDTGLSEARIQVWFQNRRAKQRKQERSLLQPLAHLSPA
For assay [12], the target named is HESX1 (Homo sapiens, UniProt Q9UBX0 95-180, R109Q).
Chain of HESX1 (Homo sapiens, UniProt Q9UBX0 95-180, R109Q) (Q9UBX0 95-180 R109Q): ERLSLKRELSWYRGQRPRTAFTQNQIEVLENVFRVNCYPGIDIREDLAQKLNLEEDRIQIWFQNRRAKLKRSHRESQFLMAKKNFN
Assay [13] has as its target PROP1 (Homo sapiens, UniProt O75360 56-141, R99H).
Assay [14] deals with ALX3 (Homo sapiens, UniProt O95076 139-225, L168Q).
Chain of ALX3 (Homo sapiens, UniProt O95076 139-225, L168Q) (O95076 139-225 L168Q): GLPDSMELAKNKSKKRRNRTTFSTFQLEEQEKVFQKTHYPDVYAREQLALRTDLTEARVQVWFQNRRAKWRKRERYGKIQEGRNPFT
Assay [15] addresses HESX1 (Homo sapiens, UniProt Q9UBX0 95-180, P111T).
Assay [16] concerns the target ALX3 (Homo sapiens, UniProt O95076 139-225, L168V).
For assay [17], the target named is PROP1 (Homo sapiens, UniProt O75360 56-141, F88S).
Chain of PROP1 (Homo sapiens, UniProt O75360 56-141, F88S) (O75360 56-141 F88S): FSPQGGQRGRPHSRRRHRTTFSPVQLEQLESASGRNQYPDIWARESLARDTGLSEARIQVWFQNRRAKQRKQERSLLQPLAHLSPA
Assay [18] deals with HESX1 (Homo sapiens, UniProt Q9UBX0 95-180, F115L).
Chain of HESX1 (Homo sapiens, UniProt Q9UBX0 95-180, F115L) (Q9UBX0 95-180 F115L): as the sequence (Q9UBX0 95-180 R109Q) above, with Q15R, F21L counted along it
The target of assay [19] is ALX3 (Homo sapiens, UniProt O95076 139-225, N203S).
Chain of ALX3 (Homo sapiens, UniProt O95076 139-225, N203S) (O95076 139-225 N203S): as the sequence (O95076 139-225 L168Q) above, with Q30L, N65S counted along it

Chain of HOXB4 (Homo sapiens, UniProt P17483 148-234, V174I) (P17483 148-234 V174I): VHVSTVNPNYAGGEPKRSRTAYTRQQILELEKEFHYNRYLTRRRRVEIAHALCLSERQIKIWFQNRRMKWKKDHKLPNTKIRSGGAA
Chain of ALX3 (Homo sapiens, UniProt O95076 139-225, L168V) (O95076 139-225 L168V): as the sequence (O95076 139-225 L168Q) above, with Q30V counted along it
Chain of HESX1 (Homo sapiens, UniProt Q9UBX0 95-180, P111T) (Q9UBX0 95-180 P111T): as the sequence (Q9UBX0 95-180 R109Q) above, with Q15R, P17T counted along it
Chain of HESX1 (Homo sapiens, UniProt Q9UBX0 95-180, R165K) (Q9UBX0 95-180 R165K): as the sequence (Q9UBX0 95-180 R109Q) above, with Q15R, R71K counted along it
Chain of ALX3 (Homo sapiens, UniProt O95076 139-225) (O95076 139-225): as the sequence (O95076 139-225 L168Q) above, with Q30L counted along it
Chain of SHOX (Homo sapiens, UniProt O15266 103-189) (O15266 103-189): as the sequence (O15266 103-189 R173C) above, with C71R counted along it
Chain of PROP1 (Homo sapiens, UniProt O75360 56-141, R99H) (O75360 56-141 R99H): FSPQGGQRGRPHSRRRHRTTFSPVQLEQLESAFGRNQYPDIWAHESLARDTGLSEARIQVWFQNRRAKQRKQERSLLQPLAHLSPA
Chain of ALX3 (Homo sapiens, UniProt O95076 139-225, N203Q) (O95076 139-225 N203Q): as the sequence (O95076 139-225 L168Q) above, with Q30L, N65Q counted along it
Chain of ALX1 (Homo sapiens, UniProt Q15699 118-204, L144R) (Q15699 118-204 L144R): as the sequence (Q15699 118-204 L144V) above, with V27R counted along it
Chain of HOXB4 (Homo sapiens, UniProt P17483 148-234) (P17483 148-234): as the sequence (P17483 148-234 V174I) above, with I27V counted along it
Chain of HESX1 (Homo sapiens, UniProt Q9UBX0 95-180) (Q9UBX0 95-180): as the sequence (Q9UBX0 95-180 R109Q) above, with Q15R counted along it

With AGTAATTA, the binding signal was 13 upbm affinity estimate (log intensity, higher = more binding, comparable within an allelic series) with HESX1 [1]; 13.6 upbm affinity estimate (log intensity, higher = more binding, comparable within an allelic series) with HOXB4 [2]; 12.7 upbm affinity estimate (log intensity, higher = more binding, comparable within an allelic series) in the assay with SHOX [3]; 13.1 upbm affinity estimate (log intensity, higher = more binding, comparable within an allelic series) with HESX1 [4]; 13.1 upbm affinity estimate (log intensity, higher = more binding, comparable within an allelic series) in the assay with HOXA4; 14.4 upbm affinity estimate (log intensity, higher = more binding, comparable within an allelic series) with HOXB4 [5]. Moreover, the binding signal is 12.2 upbm affinity estimate (log intensity, higher = more binding, comparable within an allelic series) with ALX1 [6]; 8.6 upbm affinity estimate (log intensity, higher = more binding, comparable within an allelic series) in the assay with ALX3 [7]; 10 upbm affinity estimate (log intensity, higher = more binding, comparable within an allelic series) with SHOX [8]; 11.8 upbm affinity estimate (log intensity, higher = more binding, comparable within an allelic series) with ALX1 [9]; 12.8 upbm affinity estimate (log intensity, higher = more binding, comparable within an allelic series) with ALX3 [10]; 11.9 upbm affinity estimate (log intensity, higher = more binding, comparable within an allelic series) with PROP1 [11]. For the same sequence, the binding signal with HESX1 [12] was 9.52 upbm affinity estimate (log intensity, higher = more binding, comparable within an allelic series); in the assay with PROP1 [13], 11.9 upbm affinity estimate (log intensity, higher = more binding, comparable within an allelic series); with ALX3 [14], 11 upbm affinity estimate (log intensity, higher = more binding, comparable within an allelic series); with HESX1 [15], 11.6 upbm affinity estimate (log intensity, higher = more binding, comparable within an allelic series); in the assay with ALX3 [16] it was 10.6 upbm affinity estimate (log intensity, higher = more binding, comparable within an allelic series); with PROP1 [17] it was 7.94 upbm affinity estimate (log intensity, higher = more binding, comparable within an allelic series). Besides, the binding signal was 8.09 upbm affinity estimate (log intensity, higher = more binding, comparable within an allelic series) in the assay with HESX1 [18] and 8.73 upbm affinity estimate (log intensity, higher = more binding, comparable within an allelic series) in the assay with ALX3 [19].
As for ATTAATGA, the binding signal in the assay with HESX1 [1] is 11.4 upbm affinity estimate (log intensity, higher = more binding, comparable within an allelic series); in the assay with HOXB4 [2], 13.5 upbm affinity estimate (log intensity, higher = more binding, comparable within an allelic series); with SHOX [3], 11.5 upbm affinity estimate (log intensity, higher = more binding, comparable within an allelic series); in the assay with HOXA4, 12.9 upbm affinity estimate (log intensity, higher = more binding, comparable within an allelic series); in the assay with HOXB4 [5] it was 14.1 upbm affinity estimate (log intensity, higher = more binding, comparable within an allelic series); in the assay with ALX1 [6], 11.6 upbm affinity estimate (log intensity, higher = more binding, comparable within an allelic series). Moreover, the binding signal with ALX3 [7] was 8.5 upbm affinity estimate (log intensity, higher = more binding, comparable within an allelic series); in the assay with SHOX [8], 9.51 upbm affinity estimate (log intensity, higher = more binding, comparable within an allelic series); in the assay with ALX1 [9], 11.4 upbm affinity estimate (log intensity, higher = more binding, comparable within an allelic series); with ALX3 [10], 12.3 upbm affinity estimate (log intensity, higher = more binding, comparable within an allelic series); with PROP1 [11], 11.2 upbm affinity estimate (log intensity, higher = more binding, comparable within an allelic series); with HESX1 [12], 8.79 upbm affinity estimate (log intensity, higher = more binding, comparable within an allelic series). Further, the binding signal with PROP1 [13] was 10.9 upbm affinity estimate (log intensity, higher = more binding, comparable within an allelic series); in the assay with ALX3 [14], 10.3 upbm affinity estimate (log intensity, higher = more binding, comparable within an allelic series); with ALX3 [16] it was 9.84 upbm affinity estimate (log intensity, higher = more binding, comparable within an allelic series); with PROP1 [17], 7.87 upbm affinity estimate (log intensity, higher = more binding, comparable within an allelic series); in the assay with HESX1 [18] it was 7.87 upbm affinity estimate (log intensity, higher = more binding, comparable within an allelic series); with ALX3 [19], 8.58 upbm affinity estimate (log intensity, higher = more binding, comparable within an allelic series).
Turning to TTAATTAA, the binding signal was 13.7 upbm affinity estimate (log intensity, higher = more binding, comparable within an allelic series) with HESX1 [1]; 13.5 upbm affinity estimate (log intensity, higher = more binding, comparable within an allelic series) with HOXB4 [2]; 13.3 upbm affinity estimate (log intensity, higher = more binding, comparable within an allelic series) in the assay with SHOX [3]; 13.6 upbm affinity estimate (log intensity, higher = more binding, comparable within an allelic series) with HESX1 [4]; 13.2 upbm affinity estimate (log intensity, higher = more binding, comparable within an allelic series) in the assay with HOXA4; 14.2 upbm affinity estimate (log intensity, higher = more binding, comparable within an allelic series) with HOXB4 [5]. Also, the binding signal with ALX1 [6] is 12.3 upbm affinity estimate (log intensity, higher = more binding, comparable within an allelic series); with ALX3 [7], 8.75 upbm affinity estimate (log intensity, higher = more binding, comparable within an allelic series); with SHOX [8], 11.2 upbm affinity estimate (log intensity, higher = more binding, comparable within an allelic series); with ALX1 [9], 11.9 upbm affinity estimate (log intensity, higher = more binding, comparable within an allelic series); with ALX3 [10], 13 upbm affinity estimate (log intensity, higher = more binding, comparable within an allelic series); with PROP1 [11] it was 12.3 upbm affinity estimate (log intensity, higher = more binding, comparable within an allelic series). Moreover, the binding signal in the assay with HESX1 [12] was 11.2 upbm affinity estimate (log intensity, higher = more binding, comparable within an allelic series); with PROP1 [13], 12.4 upbm affinity estimate (log intensity, higher = more binding, comparable within an allelic series); in the assay with ALX3 [14], 11.7 upbm affinity estimate (log intensity, higher = more binding, comparable within an allelic series); with HESX1 [15], 12.6 upbm affinity estimate (log intensity, higher = more binding, comparable within an allelic series); with ALX3 [16], 11.6 upbm affinity estimate (log intensity, higher = more binding, comparable within an allelic series); with PROP1 [17] it was 8.42 upbm affinity estimate (log intensity, higher = more binding, comparable within an allelic series). Also, the binding signal with HESX1 [18] was 8.85 upbm affinity estimate (log intensity, higher = more binding, comparable within an allelic series); with ALX3 [19] it was 8.98 upbm affinity estimate (log intensity, higher = more binding, comparable within an allelic series).
Take GATAATTA: the binding signal with HESX1 [1] is 13.6 upbm affinity estimate (log intensity, higher = more binding, comparable within an allelic series); with HOXB4 [2], 13.8 upbm affinity estimate (log intensity, higher = more binding, comparable within an allelic series); with SHOX [3] it was 12.6 upbm affinity estimate (log intensity, higher = more binding, comparable within an allelic series); in the assay with HESX1 [4], 13.4 upbm affinity estimate (log intensity, higher = more binding, comparable within an allelic series); with HOXA4 it was 13.1 upbm affinity estimate (log intensity, higher = more binding, comparable within an allelic series); in the assay with HOXB4 [5] it was 14.5 upbm affinity estimate (log intensity, higher = more binding, comparable within an allelic series). Moreover, the binding signal in the assay with ALX1 [6] is 12.3 upbm affinity estimate (log intensity, higher = more binding, comparable within an allelic series); in the assay with ALX3 [7], 8.59 upbm affinity estimate (log intensity, higher = more binding, comparable within an allelic series); with SHOX [8], 10.1 upbm affinity estimate (log intensity, higher = more binding, comparable within an allelic series); with ALX1 [9], 11.8 upbm affinity estimate (log intensity, higher = more binding, comparable within an allelic series); in the assay with ALX3 [10] it was 12.9 upbm affinity estimate (log intensity, higher = more binding, comparable within an allelic series); in the assay with PROP1 [11] it was 12 upbm affinity estimate (log intensity, higher = more binding, comparable within an allelic series). Moreover, the binding signal in the assay with HESX1 [12] was 9.64 upbm affinity estimate (log intensity, higher = more binding, comparable within an allelic series); with PROP1 [13], 12 upbm affinity estimate (log intensity, higher = more binding, comparable within an allelic series); with ALX3 [14], 11.2 upbm affinity estimate (log intensity, higher = more binding, comparable within an allelic series); with HESX1 [15], 11.9 upbm affinity estimate (log intensity, higher = more binding, comparable within an allelic series); in the assay with ALX3 [16], 10.8 upbm affinity estimate (log intensity, higher = more binding, comparable within an allelic series); with PROP1 [17], 7.94 upbm affinity estimate (log intensity, higher = more binding, comparable within an allelic series). In addition, the binding signal is 8.2 upbm affinity estimate (log intensity, higher = more binding, comparable within an allelic series) in the assay with HESX1 [18] and 8.72 upbm affinity estimate (log intensity, higher = more binding, comparable within an allelic series) with ALX3 [19].
